Shown are actives, neighbours in structure and some others; about 2.1% of the full set was active somewhere.
HSV augment: enhancers of HSV replication in host cells, fold increase, host cell viability. HSV replication augmentation in cells. maximum fold increase. actives 0.005% (n = 220,000); in the data active = maximum fold increase above about 1.5; inconclusive = no clear call, values can overlap the other calls; tested in PC3 cells
Calpain2 inh: inhibitors of pig calpain II, primary screen, biochemical, fluorogenic peptide substrate, 1536-well; purified calpain II, 30 min; inhibition, % at 16 µM; actives 0.37% (n = 220,000); AID 1236, 2008;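 active = inhibition above about 50%, limit read from the data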
ROMK mod: ROMK potassium channel modulators, primary screen, cell-based, thallium flux, MLSMR library; ATP-sensitive inward rectifier potassium channel 1 (Homo sapiens), P48048; Tet-inducible ROMK, thallium flux fluorescence; actives lie on both sides; B-score at 10 µM; actives 2% (n = 130,000); AID 1918, 2009;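 active = signal ratio slope over the read window, or its plate-corrected B-score, at least 3 SD from the plate mean, either direction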;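 also: B-score of the F/F0 ratio slope over 7 to 12 s after thallium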
Target sequence (P48048 whole entry, looked up): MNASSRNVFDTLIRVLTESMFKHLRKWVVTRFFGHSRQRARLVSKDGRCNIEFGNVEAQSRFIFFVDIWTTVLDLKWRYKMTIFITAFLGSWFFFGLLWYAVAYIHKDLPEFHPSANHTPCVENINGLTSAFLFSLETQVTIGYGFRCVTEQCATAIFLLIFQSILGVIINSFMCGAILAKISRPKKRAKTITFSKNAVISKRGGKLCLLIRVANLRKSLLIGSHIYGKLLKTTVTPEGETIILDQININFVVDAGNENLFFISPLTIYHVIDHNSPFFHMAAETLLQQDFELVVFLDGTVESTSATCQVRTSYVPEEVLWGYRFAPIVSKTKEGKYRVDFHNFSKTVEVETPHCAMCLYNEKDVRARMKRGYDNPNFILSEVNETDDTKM
Efa HMGR inh: inhibitors of E. faecalis class II HMGR, primary screen, biochemical, Enterococcus faecalis | HMG-CoA reductase (Enterococcus faecalis, mvaE) | purified E. faecalis HMGR, NADPH absorbance 340 nm kinetic | inhibition, % at 10 µM | actives 0.41% (n = 190,000);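 active = inhibition above a set limit, the median over all tested compounds plus 3 SD, cut at about 9.5% in these data; inconclusive = no clear call, values can overlap the other calls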;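 also: enzyme runs in reverse so mevalonate oxidation gives rising NADPH absorbance; 0% = complete reaction with DMSO and 100% = background rate lacking mevalonate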
Arbovirus inh: antivirals against arbovirus infection, primary screen, cell-based, full library, 10K replicate subset; arbovirus infection cell-based antiviral screen; inhibition, % at 10 µM; actives 0.37% (n = 200,000); in the data active = inhibition above about 30%
ROMK retest: ROMK channel modulator hit retest, confirmation, cell-based, thallium flux, duplicate, resupplied hits; shares compounds with ROMK mod; fluorescence ratio; active compounds read low; normalized thallium flux (F/F0 slope) at 10 µM; actives 54% (n = 3,000);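 active = Flux at 10 µM at least 3 SD below or above vehicle control mean in one or both replicates; inconclusive = no clear call, values can overlap the other calls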
* = called active by the depositor; i = inactive; ? = inconclusive; / = no result shown.

SMILES | HSV augment | Calpain2 inh | ROMK mod | Efa HMGR inh | Arbovirus inh | ROMK retest
COc1cc(OC)nc(Oc2cc(/C=N/O)ccc2OC)n1 | i | 27.3 | -0.297 | 4.0 | -11.9 | /
Cn1cc([N+](=O)[O-])c(C(=O)Nc2ccc(C(=O)N3CCCCC3)cc2)n1 | i | 0.9 | / | -5.4 | -29.7 | /
CC1=C(C(=O)OCc2ccccc2)C(c2ccsc2)C(C#N)=C(N)O1 (configuration not stated) | i | 37.0 | -1.61 | -2.4 | -3.3 | /
N#Cc1cc[n+](CC(=O)c2ccc(NC(=O)c3ccccc3)cc2)cc1 | i | -7.8 | / | / | / | /
Cc1ccc(O)c(C(=O)c2cnn(C(=O)Cc3csc(C)n3)c2)c1 | i | -6.9 | -6.7* | -2.0 | -1.1 | 0.0784
COc1ccc(N2CCN(CCNC(=O)c3ccc4c(c3)[nH]c(=S)n3c5ccccc5nc43)CC2)cc1 | i | 11.1 | -0.278 | -2.3 | -2.6 | /
O=C1C2CCCCN2C(=O)N1CCN1CCN(c2ccc([N+](=O)[O-])cc2)CC1 (configuration not stated) | i | -4.2 | -2.83* | -0.8 | -4.3 | 0.0473*
C/C(O)=C/c1nc2ccccc2[nH]c1=O | i | -7.0 | 0.641 | 1.3 | -2.3 | /
NC(=O)C1CCN(CC(=O)Nc2ccccc2Sc2ccccc2)CC1 | i | 3.7 | / | 1.9 | -2.4 | 0.0678*
CCC(C)Sc1nc2c(c(=O)[nH]c(=O)n2C)n1CC(O)COc1ccccc1C (configuration not stated) | i | -5.2 | -3.47* | -4.9 | 3.7 | 0.0663*
Cn1c(N)c(C(=O)COC(=O)CCc2ccccc2)c(=O)n(C)c1=O | i | 14.0 | / | -1.4 | 5.2 | /
COc1ccc(N2CS(=O)CC2=O)cc1 (configuration not stated) | i | 0.4 | 0.0863 | -5.8 | -0.3 | /
O=C1/C(=C/c2ccccc2)Nc2ccccc21 | / | -10.0 | / | -2.0 | -7.4 | 0.0232*
Cc1ccc(C(=O)N2CCN(c3ccc(NC(=O)COc4ccccc4C)cc3)CC2)cc1 | i | 14.5 | 0.221 | 1.6 | -7.5 | /
COc1ccc(C2=NOC(C(=O)NCc3cccs3)C2)cc1 (configuration not stated) | i | -25.0 | 3.82* | -8.3 | -18.1 | 0.0836
c1ccc2c(c1)CCN(c1ncnc3c1[nH]c1ccccc13)C2 | / | -42.3 | -2.92* | 0.2 | -16.0 | 0.0601*
Brc1ccc(N=C/C=C/C=C/Nc2ccc(Br)cc2)cc1 | i | 0.3 | / | -8.2 | -8.0 | ?
CN1CCc2nc3ccc(Cl)cc3c(-c3ccccc3Cl)c2C1 | i | 14.6 | / | 1.0 | 2.7 | /
CC(C)c1[nH]nc2c1C(c1ccco1)C(C#N)=C(N)O2 (configuration not stated) | i | -29.7 | -0.982 | 2.7 | -6.9 | /
CC(=O)n1cc(N(C(=O)CCl)c2ccccc2)c2ccccc21 | i | -22.8 | -2.84* | / | / | ?
CCOC(=O)C(=CNc1ccccc1N1CCOCC1)C(=O)OCC | i | 23.4 | / | / | / | 0.0643*
CCCC1=C(C(=O)OCC)C(c2cccs2)C(C#N)=C(N)O1 (configuration not stated) | i | -7.5 | 2.28* | -3.2 | 2.2 | 0.08
COc1cc(C2C(C#N)=C(N)Oc3c2ccc2ccccc32)ccc1OCC(=O)Nc1ccc(C)cc1 (configuration not stated) | i | -80.2 | -0.541 | 0.7 | -12.6 | /
O=C(CCN1CCN(c2ccccc2)CC1)Nc1ccc2c(c1)OCO2 | i | -27.7 | / | 0.7 | -6.0 | /
COc1cccc(/C=C/C(=O)c2c(O)cc(C)oc2=O)c1O | i | -17.0 | -5.86* | -2.7 | 10.3 | 0.0567*
CC(C)c1nc(SCC(=O)Nc2ccc(N(C)C)cc2)c2ccccc2n1 | i | 2.4 | 1.39 | -4.5 | -17.3 | /
CCOC(=O)Cc1cc(=O)n2[nH]cc(-c3ccc(Cl)cc3)c2n1 | i | -321.4 | 1.87 | 0.2 | 6.5 | /

Compound activity from PubChem.
